Assays:
Assay in all cases: phenotypically active (imaging signature differs from DMSO and reproducible) at any of 0.3-9 uM (binary (1 = active, 0 = inactive)); higher = active
Conditions in all cases: treatment time: 24 h
A549-ACTB-RAB5A = system: A549-ACTB-RAB5A
Summary of the method: (§1)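 Fifteen reporter lines derived from A549, HepG2 and WPMY1 cells by gene editing, carrying BFP for segmentation plus GFP and RFP/FusionRed markers, were exposed to 0.3, 1, 3 or 9 µM for 24 h in four wells each and imaged live. Live-cell features from each well were normalised to solvent control wells. A well set counted as deviating when ≥3 of 4 wells lay beyond the 95th percentile of control Euclidean distances, and as reproducible when the median replicate Pearson correlation exceeded the 95th percentile of non-replicates. Phenotypic activity was assigned only when both criteria were met.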

A549-CANX-COX4 = system: A549-CANX-COX4
Summary of the method: as §1

A549-GM130-SQSTM1 = system: A549-GM130-SQSTM1
Summary of the method: as §1

A549-TP53BP1-CLTA = system: A549-TP53BP1-CLTA
Summary of the method: as §1

A549-TUBA1B-RELA = system: A549-TUBA1B-RELA
Summary of the method: as §1

HepG2-ACTB-RAB5A = system: HepG2-ACTB-RAB5A
Summary of the method: as §1

HepG2-CANX-COX4 = system: HepG2-CANX-COX4
Summary of the method: as §1

HepG2-GM130-SQSTM1 = system: HepG2-GM130-SQSTM1
Summary of the method: as §1

HepG2-TP53BP1-CLTA = system: HepG2-TP53BP1-CLTA
Summary of the method: as §1

HepG2-TUBA1B-RELA = system: HepG2-TUBA1B-RELA
Summary of the method: as §1

WPMY1-ACTB-RAB5A = system: WPMY1-ACTB-RAB5A
Summary of the method: as §1

WPMY1-CANX-COX4 = system: WPMY1-CANX-COX4
Summary of the method: as §1

WPMY1-GM130-SQSTM1 = system: WPMY1-GM130-SQSTM1
Summary of the method: as §1

WPMY1-TP53BP1-CLTA = system: WPMY1-TP53BP1-CLTA
Summary of the method: as §1

WPMY1-TUBA1B-RELA = system: WPMY1-TUBA1B-RELA
Summary of the method: as §1

Measured: phenotypically active

CCCNC(=O)NS(=O)(=O)c1ccc(Cl)cc1 [chlorpropamide]
inactive: A549-ACTB-RAB5A 0 | A549-CANX-COX4 0 | A549-GM130-SQSTM1 0 | A549-TP53BP1-CLTA 0 | A549-TUBA1B-RELA 0 | HepG2-ACTB-RAB5A 0 | HepG2-CANX-COX4 0 | HepG2-GM130-SQSTM1 0 | HepG2-TP53BP1-CLTA 0 | HepG2-TUBA1B-RELA 0 | WPMY1-ACTB-RAB5A 0 | WPMY1-CANX-COX4 0 | WPMY1-GM130-SQSTM1 0 | WPMY1-TP53BP1-CLTA 0 | WPMY1-TUBA1B-RELA 0

O=C(c1ccccc1)c1ccc2n1CCC2C(=O)O (stereo not given) [ketorolac]
inactive: A549-ACTB-RAB5A 0 | A549-CANX-COX4 0 | A549-GM130-SQSTM1 0 | A549-TP53BP1-CLTA 0 | A549-TUBA1B-RELA 0 | HepG2-ACTB-RAB5A 0 | HepG2-CANX-COX4 0 | HepG2-GM130-SQSTM1 0 | HepG2-TP53BP1-CLTA 0 | HepG2-TUBA1B-RELA 0 | WPMY1-ACTB-RAB5A 0 | WPMY1-CANX-COX4 0 | WPMY1-GM130-SQSTM1 0 | WPMY1-TP53BP1-CLTA 0 | WPMY1-TUBA1B-RELA 0

CC(C)(Sc1ccc(CCN(CCCCC2CCCCC2)C(=O)NC2CCCCC2)cc1)C(=O)O
inactive: A549-ACTB-RAB5A 0 | A549-CANX-COX4 0 | A549-GM130-SQSTM1 0 | A549-TP53BP1-CLTA 0 | A549-TUBA1B-RELA 0 | HepG2-ACTB-RAB5A 0 | HepG2-CANX-COX4 0 | HepG2-GM130-SQSTM1 0 | HepG2-TP53BP1-CLTA 0 | HepG2-TUBA1B-RELA 0 | WPMY1-ACTB-RAB5A 0 | WPMY1-CANX-COX4 0 | WPMY1-GM130-SQSTM1 0 | WPMY1-TP53BP1-CLTA 0 | WPMY1-TUBA1B-RELA 0

O=C1CCc2c(ccc3ccccc23)O1 [Splitomicin]
inactive: A549-ACTB-RAB5A 0 | A549-CANX-COX4 0 | A549-GM130-SQSTM1 0 | A549-TP53BP1-CLTA 0 | A549-TUBA1B-RELA 0 | HepG2-ACTB-RAB5A 0 | HepG2-CANX-COX4 0 | HepG2-GM130-SQSTM1 0 | HepG2-TP53BP1-CLTA 0 | HepG2-TUBA1B-RELA 0 | WPMY1-ACTB-RAB5A 0 | WPMY1-CANX-COX4 0 | WPMY1-GM130-SQSTM1 0 | WPMY1-TP53BP1-CLTA 0 | WPMY1-TUBA1B-RELA 0

NC(=O)N1c2ccccc2C=Cc2ccccc21 [carbamazepine]
inactive: A549-ACTB-RAB5A 0 | A549-CANX-COX4 0 | A549-GM130-SQSTM1 0 | A549-TP53BP1-CLTA 0 | A549-TUBA1B-RELA 0 | HepG2-ACTB-RAB5A 0 | HepG2-CANX-COX4 0 | HepG2-GM130-SQSTM1 0 | HepG2-TP53BP1-CLTA 0 | HepG2-TUBA1B-RELA 0 | WPMY1-ACTB-RAB5A 0 | WPMY1-CANX-COX4 0 | WPMY1-GM130-SQSTM1 0 | WPMY1-TP53BP1-CLTA 0 | WPMY1-TUBA1B-RELA 0

CCCCCN(C)CCC(O)(P(=O)(O)O)P(=O)(O)O [ibandronate]
inactive: A549-ACTB-RAB5A 0 | A549-CANX-COX4 0 | A549-GM130-SQSTM1 0 | A549-TP53BP1-CLTA 0 | A549-TUBA1B-RELA 0 | HepG2-ACTB-RAB5A 0 | HepG2-CANX-COX4 0 | HepG2-GM130-SQSTM1 0 | HepG2-TP53BP1-CLTA 0 | HepG2-TUBA1B-RELA 0 | WPMY1-ACTB-RAB5A 0 | WPMY1-CANX-COX4 0 | WPMY1-GM130-SQSTM1 0 | WPMY1-TP53BP1-CLTA 0 | WPMY1-TUBA1B-RELA 0

O=c1oc2c(O)c(O)cc3c(=O)oc4c(O)c(O)cc1c4c23 [Ellagic acid]
inactive: A549-ACTB-RAB5A 0 | A549-CANX-COX4 0 | A549-GM130-SQSTM1 0 | A549-TP53BP1-CLTA 0 | A549-TUBA1B-RELA 0 | HepG2-ACTB-RAB5A 0 | HepG2-CANX-COX4 0 | HepG2-GM130-SQSTM1 0 | HepG2-TP53BP1-CLTA 0 | HepG2-TUBA1B-RELA 0 | WPMY1-ACTB-RAB5A 0 | WPMY1-CANX-COX4 0 | WPMY1-GM130-SQSTM1 0 | WPMY1-TP53BP1-CLTA 0 | WPMY1-TUBA1B-RELA 0

Cc1c(-c2ccccc2)oc2c(C(=O)OCCN3CCCCC3)cccc2c1=O [flavoxate]
inactive: A549-ACTB-RAB5A 0 | A549-CANX-COX4 0 | A549-GM130-SQSTM1 0 | A549-TP53BP1-CLTA 0 | A549-TUBA1B-RELA 0 | HepG2-ACTB-RAB5A 0 | HepG2-CANX-COX4 0 | HepG2-GM130-SQSTM1 0 | HepG2-TP53BP1-CLTA 0 | HepG2-TUBA1B-RELA 0 | WPMY1-ACTB-RAB5A 0 | WPMY1-CANX-COX4 0 | WPMY1-GM130-SQSTM1 0 | WPMY1-TP53BP1-CLTA 0 | WPMY1-TUBA1B-RELA 0

C[C@@H](CO)CCC[C@@H](C)[C@H]1CC[C@H]2[C@@H]3CC=C4C[C@@H](O)CC[C@]4(C)[C@H]3CC[C@]12C [27-Hydroxycholesterol]
inactive: A549-ACTB-RAB5A 0 | A549-CANX-COX4 0 | A549-GM130-SQSTM1 0 | A549-TP53BP1-CLTA 0 | A549-TUBA1B-RELA 0 | HepG2-ACTB-RAB5A 0 | HepG2-CANX-COX4 0 | HepG2-GM130-SQSTM1 0 | HepG2-TP53BP1-CLTA 0 | HepG2-TUBA1B-RELA 0 | WPMY1-ACTB-RAB5A 0 | WPMY1-CANX-COX4 0 | WPMY1-GM130-SQSTM1 0 | WPMY1-TP53BP1-CLTA 0 | WPMY1-TUBA1B-RELA 0

CC(=O)/N=c1/sc(S(N)(=O)=O)nn1C [methazolamide]
inactive: A549-ACTB-RAB5A 0 | A549-CANX-COX4 0 | A549-GM130-SQSTM1 0 | A549-TP53BP1-CLTA 0 | A549-TUBA1B-RELA 0 | HepG2-ACTB-RAB5A 0 | HepG2-CANX-COX4 0 | HepG2-GM130-SQSTM1 0 | HepG2-TP53BP1-CLTA 0 | HepG2-TUBA1B-RELA 0 | WPMY1-ACTB-RAB5A 0 | WPMY1-CANX-COX4 0 | WPMY1-GM130-SQSTM1 0 | WPMY1-TP53BP1-CLTA 0 | WPMY1-TUBA1B-RELA 0

COc1c2c(cc3oc(CO)cc(=O)c13)O[C@@H](C(C)(C)O)C2 [Cimifugin]
inactive: A549-ACTB-RAB5A 0 | A549-CANX-COX4 0 | A549-GM130-SQSTM1 0 | A549-TP53BP1-CLTA 0 | A549-TUBA1B-RELA 0 | HepG2-ACTB-RAB5A 0 | HepG2-CANX-COX4 0 | HepG2-GM130-SQSTM1 0 | HepG2-TP53BP1-CLTA 0 | HepG2-TUBA1B-RELA 0 | WPMY1-ACTB-RAB5A 0 | WPMY1-CANX-COX4 0 | WPMY1-GM130-SQSTM1 0 | WPMY1-TP53BP1-CLTA 0 | WPMY1-TUBA1B-RELA 0

CCCCC(=O)O[C@H]1CC[C@H]2[C@@H]3CCc4cc(O)ccc4[C@H]3CC[C@]12C [estradiol valerate]
inactive: A549-ACTB-RAB5A 0 | A549-CANX-COX4 0 | A549-GM130-SQSTM1 0 | A549-TP53BP1-CLTA 0 | A549-TUBA1B-RELA 0 | HepG2-ACTB-RAB5A 0 | HepG2-CANX-COX4 0 | HepG2-GM130-SQSTM1 0 | HepG2-TP53BP1-CLTA 0 | HepG2-TUBA1B-RELA 0 | WPMY1-ACTB-RAB5A 0 | WPMY1-CANX-COX4 0 | WPMY1-GM130-SQSTM1 0 | WPMY1-TP53BP1-CLTA 0 | WPMY1-TUBA1B-RELA 0
